Over roughly 33,000 sequences, “E-score (-0.5 to 0.5)” has its median near -0.0014; the highest 2% begin near 0.25. The sample holds the highest values, similar sequences and a random draw of the others, so the mix is not that of the screen.
What follows are sequences tested against T1, Cad1 (UniProt P24813) (assay: PBM E-score (8-mer binding enrichment) (E-score (-0.5 to 0.5)); higher = stronger / more preferred TF binding). Details: protein concentration: 100 nM; construct: GST-full length.
T1 sequence: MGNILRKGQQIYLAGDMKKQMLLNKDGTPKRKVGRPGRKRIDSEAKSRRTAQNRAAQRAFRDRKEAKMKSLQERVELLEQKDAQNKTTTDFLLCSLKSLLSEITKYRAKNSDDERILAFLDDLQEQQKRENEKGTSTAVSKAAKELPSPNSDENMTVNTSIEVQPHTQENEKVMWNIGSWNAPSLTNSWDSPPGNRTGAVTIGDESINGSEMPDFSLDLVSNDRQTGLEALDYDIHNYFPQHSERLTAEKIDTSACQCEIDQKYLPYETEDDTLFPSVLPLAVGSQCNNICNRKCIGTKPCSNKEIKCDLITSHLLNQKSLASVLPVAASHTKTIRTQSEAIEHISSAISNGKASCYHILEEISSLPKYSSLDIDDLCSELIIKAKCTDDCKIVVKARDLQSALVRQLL
Procedure, shortened: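 Yeast transcription factors, full-length or as DNA-binding domains, were expressed with a GST tag using PURExpress in vitro transcription/translation. At about 100-200 nM they were applied to universal all-10-mer Agilent arrays, double-stranded by primer extension on fresh or once-stripped slides. Fluorescent anti-GST detected bound protein, and masliner normalised the scans. E-scores for ungapped eight-base words, pooled with reverse complements, came from the Universal PBM Analysis Suite.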

Sequence	PBM E-score
ACGATTGC	0.213
ACTAATCC	0.242
AGCACACT	-0.0625
ATTACACC	0.108
CAACACTA	0.19
ATTATGTG	0.25
CAATTTGA	-0.0156
AAGAGTCG	0.0695
CTGCTTAA	0.0117
ATAATACG	0.186
ATTTATTA	0.186
CTAACCTA	-0.129
AGCAACCA	0.0389
AATAAGCT	0.234
AAATTTGT	0.277
ACCAAAAT	0.0849
CTCATGGC	-0.0384
CATATATA	0.164
ACAAACAC	0.262
ACGCTTTA	0.0919
AGCAGATA	-0.0464
GTGACCAA	0.0231
AGTCGACC	0.107
AGGGGACG	-0.189
ACTAATTC	0.306
ATCCCAAT	-0.122

Sequence	PBM E-score
CCTCAATC	0.0973
TTAAGCAA	-0.0269
TGCTGACA	0.334
GCCTTCAA	0.0307
CCATCATA	-0.27
CAGGTTAC	-0.0155
ATATATCC	0.297
CATTGTAC	0.0995
ATGTGCCC	-0.071
AAGCCTTG	0.00151
AAAGTCAT	0.074
GTTGGTAA	0.19
AGAGCGAG	-0.0569
ACGGGATC	-0.0506
CATTAGAA	0.11
CTCGGATA	0.193
CGCATGCC	0.252
AGAATTCT	0.278
GGGCCTTA	-0.0621
AGGATCCC	-0.144
AGCGCGCT	0.152
TATAATAA	0.278
AAGTCCTG	-0.138
AGAGTTTG	0.0139
AGTAATTC	0.23
CGAACCGA	0.262

Sequence	PBM E-score
GATGGGTA	0.0269
AACTAGCC	-0.0573
ATCCGGGG	-0.0124
AGACTTGA	-0.0266
AATTCCAT	0.0643
AAAATTAC	0.072
GGGCAACA	-0.0207
TTGACCAA	0.0548
CTAATAAA	0.0515
ACGCTGAC	0.3
CAACTGTC	0.0813
CTCGCGAA	0.0936
ATCGTGCG	0.325
TGTCCGAA	0.266
ACTGTAAT	0.111
AGGAATTG	0.0938
CGTAATTA	0.249
GGTCGACC	0.263
CCAAAAAC	0.116
CTCTATAC	0.0205
ATTAGATC	0.03
ATTGAATC	-0.0423
ATCGCATA	0.0254
ACTTATTA	0.192
CTTATAAC	0.177
CGTACCAA	0.256

Sequence	PBM E-score
AAATAGTC	-0.0981
ATATTTAA	0.272
GCCGCAAC	0.0201
TCATATCA	0.0259
ATAATTTA	0.236
AATGCATT	0.229
CAAATATA	-0.0118
AAAATGGA	0.267
CAGCCATG	-0.077
ATCAAGCC	-0.0325
GATTACGA	0.318
GCAATTGA	0.118
ACGATCGG	0.0625
CACTTCCC	-0.118
CTTATAAG	-0.047
AAGTCGAA	-0.0588
AATAAAAT	0.166
CGCGTACA	-0.008
GCGCGCAC	0.218
GGTTACTA	0.0723
GATTGACC	-0.149
CTGATTTC	0.182
GCATTAAA	0.103
CTAGCTAG	0.279
ACCGTATA	-0.00739
GTATTAGA	0.26

Sequence	PBM E-score
CCGAGTGC	0.089
AGCTGCGC	0.0681
CTGCGCTA	0.0362
CGATACAA	0.0958
AAACATAA	-0.131
ATAATCCA	0.252
GCGGGCCC	-0.157
CCTGACAA	-0.0066
CATCGCGA	0.25
CATTAACA	0.16
AATCCGAC	0.00376
AAGCCCTT	-0.0922
GCCAACAA	-0.0504
CTTTGTTC	0.0827
AATTTTAC	0.282
CTAAGCAA	0.0503
ATTACACA	0.284
AAAATTCG	0.201
CCTTACTA	0.211
TAATATCA	0.167
CTCCTACC	-0.236
GATTAGAA	0.0793
AATTAGTC	0.346
CAGCTGAC	0.182
CCATCCAG	-0.0345
GATTTTTA	-0.0272

Sequence	PBM E-score
ATCGCGCA	0.0635
TACTAGAA	0.0443
AGTTCATC	0.0446
AGGATGGG	-0.107
ATTGTCAC	0.0726
TAATCCCA	-0.0386
AGCCGCAT	-0.0263
ACATAATG	0.172
ATCGAACG	-0.0756
ATTAGTTA	0.362
GCCTATAC	-0.214
AGCCGTCG	0.219
AAACTCAG	-0.00451
CTATATCC	-0.0465
CCGGTTAG	0.0658
GGCTAGCA	-0.135
ATTATAAC	0.0512
CTTCCGGA	0.0325
GGCGCGCA	0.195
CTTATATA	0.331
AGCGCGTA	0.284
ATTACCAA	0.292
AATGGCCC	-0.158
AATTCCAG	0.257
AACGCTCA	-0.0578
CGATCGAA	0.106

Sequence	PBM E-score
ACGATTAA	0.0443
AGGGGCGC	-0.103
CACTAAGC	0.0972
CGGCTAAA	-0.0162
GCGCAGAA	0.262
AAGATCCA	-0.089
ACGGCGCG	0.322
GATTAAAA	0.214
AGTATATA	0.285
CTGATTTA	0.0612
ATAAATAC	0.252
CGGGTGGA	-0.0447
CCTGATTA	0.31
AGTCCTTG	-0.0247
ATTACATC	0.209
ATGCGACC	0.0488
AGTAACAA	0.082
ATAATATA	0.227
CTCGCTGA	0.0202
CGTTACGA	0.111
AATCTGCG	0.00478
AACCAATT	0.297
ATCGTAGC	0.0921
AGAATTAG	0.00824
ATCCGCCA	0.0883
TTAGCTAA	0.298

Sequence	PBM E-score
GAGAACTA	0.103
CATTAAGC	0.0681
TTGCACAA	0.0972
AGTCAAGA	0.121
CCGCGAGA	-0.102
AATTACAC	0.148
CAGCTGAG	0.0708
CAAACCGA	0.0658
ACTATTTG	0.101
AATTCCAC	0.111
GCAGCTGA	0.0932
AATATAAT	0.18
GTATCAAC	-0.0681
ATAATTGG	-0.0135
ACTAGATA	0.0286
CTTATACC	0.0668
GCTTATCA	0.0614
ACTAATGA	0.128
GTATATAA	0.182
GAACAACA	-0.043
ACTCGCGG	0.0242
AAACGGAC	-0.00593
CCATAGTC	-0.0534
TACTACTA	0.157
AAATTACG	-0.00187
ATGTAACC	-0.0284

Sequence	PBM E-score
CTTAATGA	0.00816
GACATTCC	-0.0262
CCGCGCGA	0.295
ATAAGCGA	0.287
ATTTGTTA	0.203
ATCATAGA	0.146
GGAATCGA	0.00927
GTGCCGAA	-0.0386
ATGATTAG	0.094
CTGCTTAC	0.276
CACGACAG	0.0344
CGACCATA	-0.0443
AACCAGTG	-0.0556
AGTGTAGC	-0.0088
GTAATTAC	0.33
ACATGTAT	0.204
ACAAATTG	0.202
CTTGGCTC	-0.149
AATTATCT	0.282
AATAGCGG	-0.0047
ATTGCTAG	0.014
CAAGCTTA	0.159
TACTAATA	0.285
CAACAAGA	-0.0155
AAAATATC	0.198
TGTCGCAA	-0.137

Sequence	PBM E-score
TAAAAATA	0.277
CGCGCTTA	0.262
GCATATCA	0.278
GCGCGAAA	0.308
CGTCCGGA	0.099
CCAACGCA	0.0411
AGTCGCGG	-0.179
GGAAATCA	0.0778
CAAATATG	0.135
TCCTGACA	0.125
CATATTTC	0.0121
TATAATCA	0.31
CGACGTTA	0.276
CTCGATTC	0.0642
CCCTCGAC	-0.0126
TTAATCAA	0.199
CTCGTAAC	0.112
AAGCGACT	-0.0195
GTTAGTGA	-0.0153
GGAATTAC	0.21
TATTACAA	0.152
CAGCTAAA	-0.121
AACCGCGA	0.287
AAGCGCGA	0.101
CGCGGATC	0.0644
CAAGCGCA	0.262

Sequence	PBM E-score
CGGTTGGC	0.0738
TACTTGAA	0.0482
ACGAATAA	-0.0279
ATCCTAAA	-0.12
AATAAAAA	0.264
CTCAGCCC	-0.21
GGAGCGCC	-0.252
CTTTCATC	0.0102
TACCGCGA	0.172
ACGCATGC	0.283
ACTTCAGG	-0.041
GTGCGGAA	0.0803
ATAAGCAT	0.0827
CGCGCAAC	0.2
TCTGAGCA	0.0835
TCCTCCCA	-0.144
ACGAAAGT	0.0253
GCTAATCA	0.215
CACGCACG	-0.131
AAAGCGCA	-0.0636
ACAAATTA	0.295
CGACCGAG	-0.0641
GCATTCAA	0.0687
TTACCTAA	0.334
CCTGATTC	0.0985
CTCGTAAA	0.0173

Sequence	PBM E-score
CTTCCATA	-0.244
GTATCATA	0.288
CGCGCGCG	0.214
CAACATAG	-0.073
AATATTCA	0.157
ACATCGAA	0.169
CCCTGAAC	0.229
TAGCGCGA	0.211
ACTGATTA	0.265
AACCGCTT	0.0439
AACGCCGG	-0.0998
AAATCGTC	0.0296
GTTAATCA	0.318
AGCGCGCG	0.311
GCTCATGA	0.0686
ACGGACTC	-0.0126
CTAAGCAG	-0.078
AATAAATG	0.0809
GTTGGAAA	-0.0664
GATCCGTA	-0.0959
ATGGCCTG	0.0685
AAACAAAA	-0.0143
AATTAATC	0.227
ACGATCGA	0.254
AAATAAAT	0.314
CGTCGCGA	0.111

Sequence	PBM E-score
CCAGACAA	0.0234
AATAAATT	0.282
TCGATTAA	0.301
GATTCCTA	0.0143
GCTTACCA	0.255
ATTGTCCG	0.271
GCATCGAC	-0.0789
AGTCCTAC	-0.0257
CACGCGAG	0.239
TAATCGAA	0.35
GTAATTTA	0.267
AACATAAG	0.261
CTATCTTA	0.0111
GTATAAGA	-0.0708
CCTAGTGA	-0.171
AATCATAC	0.0986
ACAACGAA	0.145
CAATCGAA	0.0916
AAAAATTG	-0.134
AAGACCTT	-0.0766
AGGTGCAA	-0.0504
ACACAGAT	0.0606
AACATAAC	0.135
GCCCATAC	-0.1
CCAGAAGC	-0.248
CTGAGTAA	0.254

Sequence	PBM E-score
AACTAATG	0.283
GATCCTAC	0.00192
CAACATAC	0.132
TCTTACAA	0.0371
ACAGCATG	-0.053
TAACGATA	0.261
GAATAATA	0.221
ATAGAATC	-0.129
CTAATCGA	0.315
GTCGGATA	0.0779
CATCGCGC	0.051
ACAAACTC	0.052
CAGAAGAC	0.0287
GCCCACAA	-0.153
ACTTACTA	0.184
